Screens as filed in PubChem BioAssay.
Mito fusion yeast – mitochondrial division inhibition or fusion activation; S. cerevisiae fusion-defective mutant growth rescue, CellTiterGlo 48 h; Potency, µM (highest dose often 46.1 µM), for the others: at the highest dose growth rescue (activation), hits mostly activators; 320,000 tested, 0.23% active; AID 485298; note: % of control where 0% means no effect; nearly all actives have a fitted effect of over 45% in size
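Luminescent cell viability in 1536-well qHTS format served as the measure of rescued growth in ts fusion-mutant S. cerevisiae cultured on non-fermentable YPEG for 48 hours at 37C.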
uPA generation – blocks generation of uPA at the cell surface. cell surface uPA generation assay, qHTS. Potency, µM (top dose mostly 38.3 µM), for inactives: at the highest dose activity change, negative = inhibition, usual class: inhibitors. 330,000 tested, 0.31% active; active = well fitted inhibition curve with a large enough effect; inconclusive = small, poorly fitted or top-dose-only effect; inactive = no such curve, though single readings can be large or run the other way; tested in mouse RAW 264.7 cells; note: % is set by controls: 0 for no effect and ±100 for the full control effect; nearly all actives have a fitted effect of over 55% in size
BCR signal inh – inhibitors of chronic active B-cell receptor signaling; Potency, µM (titrated, usually from 46.1 µM), without a hit: at the highest dose activity change, negative = inhibition, hits mostly inhibitors; ABC-DLBCL IkBa-CBG/CBR reporter, luminescence ratio, 4 h; 340,000 tested, 0.05% active; active = well fitted inhibition curve with a large enough effect in the signal ratio, with a control signal flat, not every such curve was filed as active; inconclusive = small, poorly fitted or top-dose-only effect, or effect the other way, or a change in a side signal; the % refers to the signal ratio;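 note: plate controls were basal doxycycline-induced cells for no effect and cells given 10 µM MG132 for full effect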
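TMD8 human ABC-DLBCL cells with doxycycline-inducible IκBα–green luciferase fusion and unfused red luciferase, in 0.5% FBS medium; compounds up to 46 uM, 4 h at 37C. Green/red luminescence ratio, filter-overlap corrected, fitted to concentration-response curves.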
RORgamma inh – inhibitors of mouse ROR gamma transcriptional activity; P51450; Drosophila S2 Gal4-RORgamma UAS-luciferase reporter, 20 h; Potency, µM (series often up to 53.6 µM), for inactives: at the highest dose activity change, negative = inhibition, hits mostly inhibitors; 310,000 tested, 5.4% active; AID 2551; note: % is set by controls: 0 for no effect and ±100 for the full control effect; nearly all actives have a fitted effect of over 60% in size
Target sequence (P51450 whole entry, looked up, the tested form may be a part): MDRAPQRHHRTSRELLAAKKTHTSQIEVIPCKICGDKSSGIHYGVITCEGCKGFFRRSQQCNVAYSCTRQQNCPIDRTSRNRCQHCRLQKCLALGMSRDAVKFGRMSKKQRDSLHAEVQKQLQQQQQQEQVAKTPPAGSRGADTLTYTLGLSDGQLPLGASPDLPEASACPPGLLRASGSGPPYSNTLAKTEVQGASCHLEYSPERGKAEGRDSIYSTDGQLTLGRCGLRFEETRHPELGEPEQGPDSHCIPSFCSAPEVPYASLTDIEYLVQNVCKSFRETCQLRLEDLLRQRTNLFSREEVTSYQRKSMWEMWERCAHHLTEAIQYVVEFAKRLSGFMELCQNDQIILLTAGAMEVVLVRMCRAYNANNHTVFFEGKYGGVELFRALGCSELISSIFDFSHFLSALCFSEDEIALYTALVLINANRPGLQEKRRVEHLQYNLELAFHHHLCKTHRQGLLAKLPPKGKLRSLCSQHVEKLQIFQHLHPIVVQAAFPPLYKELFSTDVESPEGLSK
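Read-out: Photinus luciferase luminescence; inhibitors lower reporter signal. Insect Schneider cells with Gal4-ROR gamma fusion under metallothionein promoter, UAS reporter; 700 uM final copper sulfate induction, 20 hr, ambient temperature.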
Gal4-VP16 FLuc – inhibits Gal4-VP16 luciferase reporter, ROR gamma counter-screen. Drosophila S2 Gal4-VP16 UAS-luciferase, luminescence, 20 h. Potency, µM (doses to about 53.6 µM), for the others: at the highest dose activity, negative = inhibition, usual class: inhibitors. 310,000 tested, 3.5% active;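 note: Gal4-VP16 expression switched on by copper sulfate through the metallothionein promoter; % is set by controls: 0 for no effect and ±100 for the full control effect; nearly all actives have a fitted effect of over 50% in size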
a7 integrin act – activators of alpha7 integrin expression for muscular dystrophy | alpha7betagal myoblasts, beta-gal FDG fluorescence, 48 h | Potency, µM (series often up to 38.3 µM), for inactives: top-dose activation, actives largely listed as activators | 350,000 tested, 0.064% active;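 note: 100% = response of the positive control SU9516; nearly all actives have a fitted effect of over 60% in size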
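Alpha7betagal+/- myoblasts (passage 13) were plated 16-24 hr, then exposed to compounds (1:260 dilution of DMSO stock) for 48 hours at 37C. After MPER lysis, β-galactosidase reporter activity was read as FDG fluorescence (ex 480/em 540) after 30 minutes.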
* = called active by the depositor; ? = inconclusive; nt = no result shown; ! = not active in a repeat. A selection: hits, their analogues and other compounds. The true share with any hit is near 5.5%. Unless noted, calls come from the whole dose curve; as a rule, active = well fitted curve in the direction sought with a large enough effect; inconclusive = small, poorly fitted or top-dose-only effect, or another doubt; inactive = no such curve, though single readings can be large; an effect the other way counts as inactive or inconclusive. Potency is the fitted concentration of half-maximal effect.

SMILES	Mito fusion yeast	uPA generation	BCR signal inh	RORgamma inh	Gal4-VP16 FLuc	a7 integrin act
COCCNC(=S)N1CCC(Cc2ccccc2)CC1	-7%	14%	-3%	-30%	-2%	0%
COc1c(CC(=O)c2cc3c(cc2O)OC(C)(C)C(O)C3)ccc2c1C=CC(C)(C)O2 (stereo unspecified)	nt	nt	nt	-10%	-5%	nt
Cc1cc(C)cc(Nc2nc3ccccc3c(=O)[nH]2)c1	5%	2%	2%	-41%	-1%	-6%
COc1ccc(C/C(N)=N/OC(=O)C(c2ccccc2)c2ccccc2)cc1OC	4%	-9%	5%	24%	?	-21%
CCN(CC)CCCNc1oc(-c2ccc(OC)cc2)nc1C#N	-4%	nt	14%	nt	nt	nt
S=c1[nH]nc(-c2ccccn2)n1/N=C/c1ccc(-c2ccccc2Cl)o1	0%	nt	14%	8.9µM*	-4%	0%
CCOc1cc(/C=C2\CN(CC)C/C(=C\c3ccc(O)c(OCC)c3)C2=O)ccc1O	-20%	-6%	?	?	?	-74%
COc1cccc(C(=O)NC2CCN(CC(=O)Nc3c(C)cc(C)cc3C)CC2)c1	-14%	nt	?	?	13µM*	nt
c1ccc(-c2c(-c3ccccc3)n(Cc3ccco3)c3ncnc(NCCCn4ccnc4)c23)cc1	-13%	4%	?	-29%	16µM*	-51%
COc1ccc(-c2nc(CN3CCN(C(=O)c4ccco4)CC3)c(C)o2)c(F)c1	-3%	10%	-1%	11%	22%	-6%
CCCCn1c(CCn2nc(C)c(Br)c2C)n[nH]c1=S	-4%	nt	-4%	11µM*	?	-11%
N#CCCn1cc(C=O)c(-c2cccs2)n1	6%	7%	-1%	-29%	1%	-33%
NS(=O)(=O)c1ccc(CCNCc2cc(Br)ccc2OCc2ccccc2)cc1	-6%	-5%	-3%	?	16µM*	-43%
CC(OC(=O)c1ccco1)C(=O)Nc1ccc(Cl)cn1 (stereo unspecified)	-3%	1%	?	18%	-9%	-15%
CCC[C@@H]1NC(=O)[C@@H](NC(C)=O)CSSC[C@@H](C(N)=O)NC(=O)CNC(=O)[C@H](Cc2c[nH]c3ccccc23)NC(=O)[C@H](CCCN=C(N)N)NC(=O)[C@H](Cc2ccc3ccccc3c2)NC(=O)[C@H](Cc2cnc[nH]2)NC(=O)[C@H](CCCN=C(N)N)NC1=O	nt	nt	nt	19%	4%	nt
CCc1cccc(CC)c1NC(=O)/C(C#N)=C/c1ccccc1C(F)(F)F	-12%	-13%	22%	11µM*	10µM*	-53%
COc1ccc(CCN2CCC[C@H](CN3CCc4cc(OC)c(OC)cc4CC3=O)C2)cc1OC	nt	nt	nt	17%	5%	nt
CC(=O)/C(=N\Nc1ccc(Cl)cc1)Sc1nnc(-c2ccccc2)n1-c1ccccc1	28%	-4%	?	6.3µM*	6.3µM*	18%
COc1ccc(CSCC(=O)N/N=C/c2ccccc2O)cc1	-1%	0%	-6%	0.71µM*	3.2µM*	-10%
COc1ccc2ccccc2c1/C=N/NC(=S)Nc1cc(S(=O)(=O)N2CCOCC2)ccc1N1CCOCC1	-9%	1%	-6%	2.8µM*	10µM*	20%
O=C(NC(=S)NCC1CCCO1)c1ccc([N+](=O)[O-])cc1 (stereo unspecified)	0%	2%	6%	13µM*	-93%	-3%
O=C(NN=C1CCCC1)c1cc(-c2ccc(F)cc2)nc2ccccc12	3%	-5%	-19%	?	1%	4%
Cc1cccc(C(=O)Nc2nnc(-c3ccc(C(C)(C)C)cc3)s2)c1	-2%	-3%	18%	14µM*	4%	-13%
Brc1ccc(-c2noc(C3CCCCC3)n2)cc1	-1%	-1%	8%	14%	18%	-12%
Cc1ccc(/C=N/NC(=O)c2ccc3c(c2)OCCO3)s1	-3%	-4%	?	5.6µM*	?	3%
CC1=Cc2ccccc2C(C#N)N1C(=O)c1ccccc1 (stereo unspecified)	13µM*	-15%	?	?	13µM*	-4%
Cc1cccc(C(=O)NCC(=O)N2CCCCCCC2)c1	-2%	0%	1%	nt	nt	?
CC(C)(C)CN1CCC(Oc2cccc(C(=O)N3CCC[C@H]3CO)c2)CC1	-6%	-1%	-5%	-23%	-9%	15%
